Screens from PubChem.
Many of the other results were omitted from the sample, so hits are more common in it than they were.
PostGolgi yeast: growth inhibition of a yeast mutant, post-Golgi transport screen; AID 739; 0.9% of 98,000 active; post-Golgi transport phenotypic cell assay; inhibition, % at 10 µM;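 note: yeast cells grown in 1536-well plates; yeast grown about 18 h at 30C before absorbance read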
S1P2 blocker: antagonists of human S1P2 receptor. inhibition, % at 5 µM. 0.21% of 97,000 active. cell-based S1P2 antagonist assay, inhibition at 5 uM; in the data active = inhibition above about 45%;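 note: CRE beta-lactamase reporter cells expressing human S1P2 stimulated with S1P; 0% = agonist at EC80 alone and 100% = agonist plus reference antagonist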
Target sequence (O95136 whole entry, looked up): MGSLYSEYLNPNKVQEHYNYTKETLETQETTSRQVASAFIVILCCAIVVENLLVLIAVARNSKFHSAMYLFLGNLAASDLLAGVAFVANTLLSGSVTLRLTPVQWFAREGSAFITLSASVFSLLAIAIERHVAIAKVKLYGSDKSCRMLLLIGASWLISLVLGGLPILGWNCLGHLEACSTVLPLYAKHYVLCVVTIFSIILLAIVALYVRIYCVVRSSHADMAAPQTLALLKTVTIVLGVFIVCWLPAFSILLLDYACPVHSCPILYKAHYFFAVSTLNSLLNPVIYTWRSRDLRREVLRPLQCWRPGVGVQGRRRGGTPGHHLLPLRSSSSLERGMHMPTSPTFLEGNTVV
GALR2 antag: blocks the human galanin receptor 2; GALR2-expressing cells, antagonist mode; inhibition, % at 4 µM; 0.39% of 140,000 active; in the data active = inhibition above about 27%;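 note: cells stimulated with galanin 1-16 at roughly its EC80; 0% = agonist challenge control and 100% = basal control without agonist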
S1P2 ag: S1P2 (human) receptor agonism; activation, % at 4.5 µM; O95136; AID 729; 0.46% of 97,000 active; S1P2-expressing cell line, agonist reporter read-out; in the data active = activation above about 16%;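 note: 0% = vehicle low control and 100% = maximal reference agonist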
GALR2 agonist: agonists of human galanin receptor 2 (GALR2); GALR2-expressing cells, agonist activation read-out; activation, % (concentration not given with the values); O43603; 0.48% of 140,000 active; in the data active = activation above about 5%, passing the limit was not always enough;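 note: 0% = vehicle buffer wells and 100% = reference agonist at full effect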
PostGolgi ctrl: inhibits growth of the yeast control strain; inhibition, % at 10 µM; AID 738; efflux-deficient yeast background strain, growth absorbance A615, 16 h; 5% of 98,000 active
The depositor's hits bear a star; . = no result given. Cut-off read from the data, not from the text of the source, unless noted: active = inhibition above about 30%; inactive = the rest.

SMILES	PostGolgi yeast	S1P2 blocker	GALR2 antag	S1P2 ag	GALR2 agonist	PostGolgi ctrl
COc1ccc(/C=N/NC(=S)NC2CCS(=O)(=O)C2)cc1 (configuration not stated)	.	.	-19.9	.	-1.7	.
CC1CN(c2nc(-c3ccccc3)nc3ccccc23)CC(C)O1 (configuration not stated)	2.9	-31.6	-3.0	-2.6	-0.1	41.0*
NC(=O)c1cc2ccc(O)cc2oc1=NCc1ccccc1	7.1	.	-47.0	.	44.7*	14.6
Cc1ccc(C(=O)N/C(=C\c2ccc(-c3ccc([N+](=O)[O-])cc3)o2)C(=O)NC2CCS(=O)(=O)C2)cc1 (configuration not stated)	.	.	-5.0	.	-0.2	.
O=S(=O)(Nc1cccc(-c2nc3cccnc3s2)c1)c1ccc2c(c1)OCCO2	30.4*	-16.2	16.9	-5.0	-3.6	80.4*
O=C(CN1CCN(c2cccc(Cl)c2)CC1)Nc1ccc([N+](=O)[O-])cc1C(=O)Nc1ccccc1F	.	.	-1.2	.	-2.6	.
COc1ccc2c(CSc3nc4nc(C)cc(C)n4n3)cc(=O)oc2c1	-2.8	-25.3	-24.1	17.2*	1.0	3.2
Cc1cc(C)n2cc(CSc3nc4cc(Cl)ccc4o3)nc2n1	-1.6	-11.3	-3.2	17.2*	-1.5	11.8
CC(SCC(=O)NC(C)C1CC2CCC1C2)C(=O)O (configuration not stated)	.	.	10.1	.	-0.7	.
CC1CCN(CC(O)COC2CCC(C(C)(C)C)CC2)CC1 (configuration not stated)	97.0*	-3.3	-12.8	-2.8	-2.0	97.9*
CN(CC(=O)Nc1ccc(C#N)cc1)Cc1ccc(Cl)c(Cl)c1	4.2	4.3	0.9	-3.6	-2.1	33.5*
CCOC(=O)N1CCN(CCC(=O)Nc2cc([N+](=O)[O-])ccc2OC)CC1	.	.	-14.0	.	0.9	.
Cc1sc(-c2ccncc2)nc1OC(=O)c1cc(Cl)cc(Cl)c1	-3.4	5.4	-8.2	-1.0	-2.5	32.2*
CCS(=O)(=O)Nc1ccc(-c2ccc(NS(=O)(=O)CC)c(OC)c2)cc1OC	11.3	4.6	-3.2	-2.3	2.0	10.0
O=C(Nc1ccccc1Cl)c1ccc(S(=O)(=O)N2CCOCC2)cc1	-1.0	-14.9	-1.5	-7.1	-2.1	6.1
CN1CCc2c(C#N)c(N3CCCCC3)nc(NCc3ccccc3)c2C1	26.5	18.4	-19.0	-4.1	2.8	47.8*
COCCn1c(SCCCC(=O)c2ccc(Br)cc2)nnc1-c1ccncc1	-10.2	14.0	11.1	-8.0	-2.1	36.4*
CC(C)C(c1nnnn1C(C)(C)C)N1CCC(Cc2ccccc2)CC1 (configuration not stated)	.	.	-10.6	.	-0.5	.
Cc1ccc(CSc2nc3c(c(SCC(=O)O)n2)CCCC3)cc1	17.1	-4.3	6.3	-9.9	0.0	8.8
Cc1nn2c(COc3ccc(NC(=O)c4ccccc4Cl)cc3)nnc2c2ccccc12	.	.	4.8	.	-0.3	.
CCCCCCCC(=O)NNC(=O)CC(=O)Nc1ccccc1C(=O)O	.	.	0.8	.	-0.5	.
CCC(NS(=O)(=O)c1ccc(C)cc1)C(=O)Nc1ccc(NC(C)=O)cc1 (configuration not stated)	-7.3	0.1	-3.5	1.6	-2.9	15.7
CCn1c(SCC(=O)c2ccccc2)nnc1-c1cccs1	12.5	-14.1	6.0	-3.1	-1.2	20.6
CCOC(=O)C(C)/C(C)=N/NC(N)=S (configuration not stated)	.	.	15.5	.	-0.8	.
CCCn1c(SCCc2ccccc2)nc2c1c(=O)[nH]c(=O)n2C	1.5	.	3.9	.	0.1	20.0
SMILES	PostGolgi yeast	S1P2 blocker	GALR2 antag	S1P2 ag	GALR2 agonist	PostGolgi ctrl
Cc1oc2c(c1C(=O)c1ccccc1)C(=O)C(=O)c1ccccc1-2	27.2	20.4	8.5	-1.8	-1.8	43.1*
CN(CC(=O)Nc1ccc(C#N)cc1)CC(=O)Nc1ccc(N2CCOCC2)cc1	.	.	5.7	.	-1.2	.
COc1cccc(C2C3=C(N=C4SCC(=O)N42)c2ccccc2CC3)c1OC (configuration not stated)	22.5	-10.8	0.8	-5.7	-0.5	40.4*
COc1ccc(N/N=C(\C#N)C(N)=O)cc1	.	.	10.8	.	-2.7	.
c1ccc(-c2ccc(C3=Nn4c(Cn5nnc6ccccc65)nnc4SC3)cc2)cc1	4.0	-23.1	-1.9	-4.9	0.5	36.2*
C/C(=N\NC(=O)COc1cccc(Cl)c1)c1ccc2c(c1)OCCO2	.	.	8.1	.	-1.3	.
CCOc1ccccc1C(=O)Nc1cccc(-c2nnc(-c3ccccc3)o2)c1	9.5	8.3	15.5	-6.5	-0.2	31.5*
Cc1c(-c2nc(N)nc(Nc3ccccc3)n2)oc2ccccc12	33.3*	-10.7	-1.8	-3.4	-1.0	77.6*
Cc1ccc(OCC(=O)N2N=C(C(F)(F)F)CC2(O)C(C)(C)C)cc1C (configuration not stated)	-4.3	12.8	-4.6	-1.7	-1.6	33.2*
CCOC(=O)c1c(NC(=O)CN2C(=O)c3ccccc3C2=O)sc(Cc2ccc3c(c2)OCO3)c1C	.	.	5.9	.	-0.3	.
